Data on ten molecules can be found in PubChem BioAssay (NCI).

The panel holds about 79,000 compounds, 15% with a hit somewhere; the sample as a whole holds those more often. A number with no mark means an inactive call. The source made the active and inactive calls. No stated cut-off is given here; in the data, active means growth inhibition above about 70%; inactive means the rest.

Assay [1] in a line: NCI Yeast Anticancer Drug Screen. Data for the rad50 strain (AID 155).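 Further: 0% = growth of vehicle-only cultures of the same strain.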 To be noted: S. cerevisiae rad50 strain growth inhibition, active compounds read high. Summed up: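 Cells are treated with compound, grown, and their growth is then scored against vehicle-only cultures of the same repair-deficient yeast strain.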
Assay [2] is described as follows: NCI Yeast Anticancer Drug Screen. Data for the mec2-1 strain (AID 157). The following applies: S. cerevisiae mec2-1 strain, active compounds read high. Summed up: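 mec2-1 yeast strain, carrying an alteration in DNA damage repair or cell cycle control, was exposed to compounds; growth inhibition was measured relative to vehicle-treated controls.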
The nature of assay [3]: NCI Yeast Anticancer Drug Screen. Data for the sgs1 mgt1 strain (AID 161).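 Further: 0% = growth of cultures given vehicle only.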 The following applies: S. cerevisiae sgs1 mgt1 strain, active compounds read high. An outline of the steps:
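Percent growth inhibition was derived by comparing compound-exposed mutant yeast with vehicle-exposed cultures. The strain carries alterations in DNA damage repair.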

Assay [4] is described as follows: NCI Yeast Anticancer Drug Screen. Data for the cln2 rad14 strain (AID 165).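 Further: 0% = growth equal to vehicle treated cultures.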 The following applies: S. cerevisiae cln2 rad14 strain, active compounds read high. An outline of the steps: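 Yeast carrying cln2 and rad14 alterations (cell cycle control and DNA damage repair) were exposed to compounds. Growth inhibition was measured against vehicle-treated controls.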
Assay [5] is described as follows: NCI Yeast Anticancer Drug Screen. Data for the bub3 strain (AID 167). To be noted: S. cerevisiae bub3 mutant strain, active compounds read high. Summed up: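 Part of a panel of yeast mutants defective in DNA damage repair or cell cycle regulation. Each strain is grown with compound, and inhibition is calculated relative to solvent-treated cultures.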
A short description of assay [6]: NCI Yeast Anticancer Drug Screen. Data for the mlh1 rad18 strain (AID 175). The following applies: S. cerevisiae mlh1 rad18 strain growth inhibition, active compounds read high. Summed up: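 Growth inhibition of the yeast strain was measured after compound exposure and expressed relative to vehicle-treated controls. The strain carries defined defects in DNA damage repair.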

Setting [7] is: at 5.0 µM (retest, dose inferred, filed as 0.5).
The mark [8] stands for this setting: at 50.0 µM (retest, dose inferred, filed as 5.0).

Consider `O=C(OCc1ccccc1)N(CCCCN(CCCNCc1ccccc1)C(=O)OCc1ccccc1)CCCNCc1ccccc1`, for which the growth inhibition was 11% in assay [1] (setting [7]); 99% (active) in assay [1] (setting [8]); 90.3% (active) in assay [1] (at 50.0 µM); 22% in assay [2] (setting [7]); 100% (active) in assay [2] (setting [8]); 93.2% (active) in assay [2] (at 50.0 µM). Also, the growth inhibition in assay [3] (setting [7]) was 10%; in assay [3] (setting [8]), 100% (active); in assay [3] (at 50.0 µM) it was 91.7% (active); in assay [4] (setting [7]), 3%; in assay [4] (setting [8]), 99% (active); in assay [4] (at 50.0 µM), 90% (active). In addition, the growth inhibition in assay [5] (setting [7]) is 29%; in assay [5] (setting [8]) it was 99% (active); in assay [5] (at 50.0 µM) it was 91.8% (active); in assay [6] (setting [7]) it was 28%; in assay [6] (setting [8]), 99% (active); in assay [6] (at 50.0 µM), 91.2% (active).

As to `CS/C(=N\C(=S)N(C)C)N(c1ccccc1)c1nc(=[N+](C)C)ss1`, the growth inhibition is 27% in assay [1] (setting [7]); 98% (active) in assay [1] (setting [8]); 98.5% (active) in assay [1] (at 50.0 µM); 13% in assay [2] (setting [7]); 67% in assay [2] (setting [8]); 99.5% (active) in assay [2] (at 50.0 µM). Also, the growth inhibition in assay [3] (setting [7]) is 38%; in assay [3] (setting [8]) it was 98% (active); in assay [3] (at 50.0 µM), 97.9% (active); in assay [4] (setting [7]), 1%; in assay [4] (setting [8]) it was 99% (active); in assay [4] (at 50.0 µM), 86.1% (active). Further, the growth inhibition in assay [5] (setting [7]) is 27%; in assay [5] (setting [8]), 97% (active); in assay [5] (at 50.0 µM) it was 98.8% (active); in assay [6] (setting [7]) it was 22%; in assay [6] (setting [8]), 98% (active); in assay [6] (at 50.0 µM), 98.7% (active).

Take `O=C(c1ccccc1)c1ccc2c(c1Cl)C(=O)c1ccccc1C2=O`: the growth inhibition was -6% in assay [1] (setting [7]); -1% in assay [1] (setting [8]); 43% in assay [1] (at 50.0 µM); -3% in assay [2] (setting [7]); -7% in assay [2] (setting [8]); 43.8% in assay [2] (at 50.0 µM). The growth inhibition in assay [3] (setting [7]) is 0%; in assay [3] (setting [8]), 0%; in assay [3] (at 50.0 µM) it was 63.8%; in assay [4] (setting [7]), 14%; in assay [4] (setting [8]), -16%; in assay [4] (at 50.0 µM) it was 4%. The growth inhibition in assay [5] (setting [7]) was -8%; in assay [5] (setting [8]), -11%; in assay [5] (at 50.0 µM) it was 80.5% (active); in assay [6] (setting [7]) it was 1%; in assay [6] (setting [8]), 0%; in assay [6] (at 50.0 µM), 65.2%.

For the molecule `CC(C)COP(=O)(OCC(C)C)C(NS(=O)(=O)c1ccccc1)(C(F)(F)F)C(F)(F)F`, the growth inhibition in assay [1] (setting [7]) is 4%; in assay [1] (setting [8]), 11%; in assay [1] (at 50.0 µM), 63.5%; in assay [2] (setting [7]), -12%; in assay [2] (setting [8]), -2%; in assay [2] (at 50.0 µM), 82.7% (active). Moreover, the growth inhibition in assay [3] (setting [7]) is 7%; in assay [3] (setting [8]), -5%; in assay [3] (at 50.0 µM) it was -2.35%; in assay [4] (setting [7]), 27%; in assay [4] (setting [8]) it was 42%; in assay [4] (at 50.0 µM), 6.85%. Besides, the growth inhibition in assay [5] (setting [7]) was -6%; in assay [5] (setting [8]) it was 8%; in assay [5] (at 50.0 µM) it was -3.8%; in assay [6] (setting [7]) it was 0%; in assay [6] (setting [8]) it was 3%; in assay [6] (at 50.0 µM), 90.2% (active).

For `Cc1ccc([Si](O)(c2ccc(C)cc2)c2ccc(C)cc2)cc1`, the growth inhibition in assay [1] (setting [7]) is 85% (active); in assay [1] (setting [8]), 92% (active); in assay [1] (at 50.0 µM), 95.2% (active); in assay [2] (setting [7]) it was 78% (active); in assay [2] (setting [8]), 94% (active); in assay [2] (at 50.0 µM), 93% (active). The growth inhibition is 71% (active) in assay [3] (setting [7]); -27% in assay [3] (setting [8]); 93.5% (active) in assay [3] (at 50.0 µM); 67% in assay [4] (setting [7]); 90% (active) in assay [4] (setting [8]); 93.6% (active) in assay [4] (at 50.0 µM). Moreover, the growth inhibition in assay [5] (setting [7]) was 75% (active); in assay [5] (setting [8]) it was 92% (active); in assay [5] (at 50.0 µM), 86.3% (active); in assay [6] (setting [7]), 84% (active); in assay [6] (setting [8]), 93% (active); in assay [6] (at 50.0 µM), 94.4% (active).

`Cc1ccc(C(=O)OCCN2CCOCC2)c([N+](=O)[O-])c1OCc1ccccc1`: the growth inhibition was 14% in assay [1] (setting [7]); 61% in assay [1] (setting [8]); 73.2% (active) in assay [1] (at 50.0 µM); 18% in assay [2] (setting [7]); 46% in assay [2] (setting [8]); 63.4% in assay [2] (at 50.0 µM). In addition, the growth inhibition in assay [3] (setting [7]) is 13%; in assay [3] (setting [8]), 81% (active); in assay [3] (at 50.0 µM) it was 84.7% (active); in assay [4] (setting [7]) it was 11%; in assay [4] (setting [8]), 28%; in assay [4] (at 50.0 µM) it was 6.7%. The growth inhibition was 11% in assay [5] (setting [7]); 65% in assay [5] (setting [8]); 68.5% in assay [5] (at 50.0 µM); 10% in assay [6] (setting [7]); 58% in assay [6] (setting [8]); 78.3% (active) in assay [6] (at 50.0 µM).

For the molecule `Oc1c(Br)ccc2c(O)c(Br)ccc12`, the growth inhibition in assay [1] (setting [7]) was 42%; in assay [1] (setting [8]), 93% (active); in assay [1] (at 50.0 µM) it was 89.7% (active); in assay [2] (setting [7]), 51%; in assay [2] (setting [8]), 94% (active); in assay [2] (at 50.0 µM), 91% (active). For the same molecule, the growth inhibition in assay [3] (setting [7]) was 36%; in assay [3] (setting [8]), 98% (active); in assay [3] (at 50.0 µM), 92.5% (active); in assay [4] (setting [7]) it was 57%; in assay [4] (setting [8]) it was 98% (active); in assay [4] (at 50.0 µM), 90.5% (active). Also, the growth inhibition in assay [5] (setting [7]) is 53%; in assay [5] (setting [8]), 97% (active); in assay [5] (at 50.0 µM), 90.8% (active); in assay [6] (setting [7]), 31%; in assay [6] (setting [8]), 88% (active); in assay [6] (at 50.0 µM) it was 89.4% (active).

Turning to `CCO/C=C1N=C(/C=C/c2ccc(Cl)cc2)OC/1=O`, the growth inhibition in assay [1] (setting [7]) is 5%; in assay [1] (setting [8]), 31%; in assay [1] (at 50.0 µM), 28.4%; in assay [2] (setting [7]) it was 7%; in assay [2] (setting [8]), 13%; in assay [2] (at 50.0 µM) it was 32.8%. The growth inhibition in assay [3] (setting [7]) is 14%; in assay [3] (setting [8]), 19%; in assay [3] (at 50.0 µM), 47%; in assay [4] (setting [7]), 8%; in assay [4] (setting [8]), 43%; in assay [4] (at 50.0 µM) it was -38.7%. Besides, the growth inhibition in assay [5] (setting [7]) is 14%; in assay [5] (setting [8]), 29%; in assay [5] (at 50.0 µM) it was 22.6%; in assay [6] (setting [7]), 1%; in assay [6] (setting [8]), 25%; in assay [6] (at 50.0 µM) it was 40.8%.

Turning to `CC(O)C(NC(=O)OCc1ccccc1)C(=O)OC(c1ccccc1)c1ccccc1` (stereo not given), the growth inhibition was 0% in assay [1] (setting [7]); 95% (active) in assay [1] (setting [8]); 98% (active) in assay [1] (at 50.0 µM); 17% in assay [2] (setting [7]); 99% (active) in assay [2] (setting [8]); 97.8% (active) in assay [2] (at 50.0 µM). Further, the growth inhibition in assay [3] (setting [7]) was -23%; in assay [3] (setting [8]) it was 98% (active); in assay [3] (at 50.0 µM), 97.5% (active); in assay [4] (setting [7]) it was -3%; in assay [4] (setting [8]) it was 96% (active); in assay [4] (at 50.0 µM), 97% (active). In addition, the growth inhibition in assay [5] (setting [7]) is 2%; in assay [5] (setting [8]) it was 97% (active); in assay [5] (at 50.0 µM), 97.3% (active); in assay [6] (setting [7]), 10%; in assay [6] (setting [8]), 97% (active); in assay [6] (at 50.0 µM), 96.5% (active).

On to `N=c1c2ccccc2cc2c3ccccc3ccn12`, for which the growth inhibition in assay [1] (setting [7]) is 45%; in assay [1] (setting [8]) it was 93% (active); in assay [1] (at 50.0 µM), 97.3% (active); in assay [2] (setting [7]), 47%; in assay [2] (setting [8]), 97% (active); in assay [2] (at 50.0 µM) it was 98% (active). Moreover, the growth inhibition is 56% in assay [3] (setting [7]); 95% (active) in assay [3] (setting [8]); 97.8% (active) in assay [3] (at 50.0 µM); 54% in assay [4] (setting [7]); 93% (active) in assay [4] (setting [8]); 86% (active) in assay [4] (at 50.0 µM). Further, the growth inhibition in assay [5] (setting [7]) was 57%; in assay [5] (setting [8]), 95% (active); in assay [5] (at 50.0 µM) it was 96.5% (active); in assay [6] (setting [7]) it was 60%; in assay [6] (setting [8]), 96% (active); in assay [6] (at 50.0 µM) it was 96.1% (active).
